How the values were obtained:
Assay in all cases: log2 ratio of Biotin-Ahx-Ub-VS probe labelling (fragment/DMSO); higher = less target engagement (more negative = stronger competition), active = hit call of the paper (q ≤ 0.05, log2 ratio ≤ -1)
Settings in all cases: compound concentration: 200 uM; treatment time: 3 h
[1] = target: T1, USP42 (UniProt Q9H9J4)
T1 sequence (whole entry): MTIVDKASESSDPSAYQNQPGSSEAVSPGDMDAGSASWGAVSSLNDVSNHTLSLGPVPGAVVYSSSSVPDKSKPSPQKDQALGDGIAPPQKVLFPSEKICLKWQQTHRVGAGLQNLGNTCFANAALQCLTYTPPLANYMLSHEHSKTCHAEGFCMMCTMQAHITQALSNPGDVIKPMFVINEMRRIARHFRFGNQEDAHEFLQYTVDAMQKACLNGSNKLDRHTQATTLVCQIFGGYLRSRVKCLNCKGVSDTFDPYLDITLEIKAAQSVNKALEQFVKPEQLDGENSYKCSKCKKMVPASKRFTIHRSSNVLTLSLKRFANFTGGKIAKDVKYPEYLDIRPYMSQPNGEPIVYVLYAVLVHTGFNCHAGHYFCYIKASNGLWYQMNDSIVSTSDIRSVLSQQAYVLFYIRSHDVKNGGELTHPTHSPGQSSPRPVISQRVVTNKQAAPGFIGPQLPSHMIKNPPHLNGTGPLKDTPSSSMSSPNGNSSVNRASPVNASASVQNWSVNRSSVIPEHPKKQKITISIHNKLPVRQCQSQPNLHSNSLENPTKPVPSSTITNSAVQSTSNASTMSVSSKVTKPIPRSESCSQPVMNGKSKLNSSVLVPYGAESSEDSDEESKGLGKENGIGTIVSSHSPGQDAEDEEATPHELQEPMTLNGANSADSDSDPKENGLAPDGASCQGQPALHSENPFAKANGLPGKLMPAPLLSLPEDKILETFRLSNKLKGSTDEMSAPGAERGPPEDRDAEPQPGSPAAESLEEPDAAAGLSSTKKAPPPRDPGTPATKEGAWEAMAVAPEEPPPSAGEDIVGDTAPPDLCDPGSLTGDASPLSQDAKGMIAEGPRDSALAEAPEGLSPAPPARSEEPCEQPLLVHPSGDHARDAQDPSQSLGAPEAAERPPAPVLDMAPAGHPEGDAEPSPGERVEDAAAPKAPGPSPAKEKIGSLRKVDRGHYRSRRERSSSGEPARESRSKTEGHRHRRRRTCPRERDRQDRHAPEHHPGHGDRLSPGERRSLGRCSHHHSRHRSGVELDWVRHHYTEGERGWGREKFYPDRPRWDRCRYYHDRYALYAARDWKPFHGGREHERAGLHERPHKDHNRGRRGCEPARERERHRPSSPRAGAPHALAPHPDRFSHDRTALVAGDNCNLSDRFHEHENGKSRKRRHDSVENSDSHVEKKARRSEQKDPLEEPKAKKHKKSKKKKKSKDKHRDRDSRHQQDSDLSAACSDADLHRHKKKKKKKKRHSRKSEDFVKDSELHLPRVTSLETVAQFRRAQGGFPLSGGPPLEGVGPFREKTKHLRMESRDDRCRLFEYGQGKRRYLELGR
In short: (§1)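 Labelled DUBs from HEK293T lysate were NeutrAvidin-enriched, digested with LysC and trypsin, and run by diaPASEF LC-MS/MS. Before that, each 495 µg sample in Tris/CHAPS/IGEPAL buffer with protease inhibitors was treated in triplicate with fragment at 200 µM or vehicle for 3 h, then with Biotin-Ahx-Ub-VS at 0.5 µM final for 1 h. Values are average log2 ratios of fragment over vehicle by unpaired t-test, based on global-median-normalised Spectronaut label-free quantities from proteins with ≥2 unique peptides.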

[2] = target: USP46 (UniProt P62068)
Chain of USP46 (P62068 whole entry): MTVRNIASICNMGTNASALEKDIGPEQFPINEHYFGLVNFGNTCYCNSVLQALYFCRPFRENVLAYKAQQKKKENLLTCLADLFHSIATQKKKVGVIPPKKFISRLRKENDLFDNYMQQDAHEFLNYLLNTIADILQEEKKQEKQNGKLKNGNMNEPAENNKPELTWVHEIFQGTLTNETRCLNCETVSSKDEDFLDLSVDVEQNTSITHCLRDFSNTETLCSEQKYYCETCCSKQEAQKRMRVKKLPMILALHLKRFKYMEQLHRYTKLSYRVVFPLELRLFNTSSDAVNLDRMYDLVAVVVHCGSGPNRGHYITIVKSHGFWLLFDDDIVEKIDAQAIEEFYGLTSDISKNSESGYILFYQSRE
In short: as §1

[3] = target: T2, USP47 (UniProt Q96K76)
T2 sequence (whole entry): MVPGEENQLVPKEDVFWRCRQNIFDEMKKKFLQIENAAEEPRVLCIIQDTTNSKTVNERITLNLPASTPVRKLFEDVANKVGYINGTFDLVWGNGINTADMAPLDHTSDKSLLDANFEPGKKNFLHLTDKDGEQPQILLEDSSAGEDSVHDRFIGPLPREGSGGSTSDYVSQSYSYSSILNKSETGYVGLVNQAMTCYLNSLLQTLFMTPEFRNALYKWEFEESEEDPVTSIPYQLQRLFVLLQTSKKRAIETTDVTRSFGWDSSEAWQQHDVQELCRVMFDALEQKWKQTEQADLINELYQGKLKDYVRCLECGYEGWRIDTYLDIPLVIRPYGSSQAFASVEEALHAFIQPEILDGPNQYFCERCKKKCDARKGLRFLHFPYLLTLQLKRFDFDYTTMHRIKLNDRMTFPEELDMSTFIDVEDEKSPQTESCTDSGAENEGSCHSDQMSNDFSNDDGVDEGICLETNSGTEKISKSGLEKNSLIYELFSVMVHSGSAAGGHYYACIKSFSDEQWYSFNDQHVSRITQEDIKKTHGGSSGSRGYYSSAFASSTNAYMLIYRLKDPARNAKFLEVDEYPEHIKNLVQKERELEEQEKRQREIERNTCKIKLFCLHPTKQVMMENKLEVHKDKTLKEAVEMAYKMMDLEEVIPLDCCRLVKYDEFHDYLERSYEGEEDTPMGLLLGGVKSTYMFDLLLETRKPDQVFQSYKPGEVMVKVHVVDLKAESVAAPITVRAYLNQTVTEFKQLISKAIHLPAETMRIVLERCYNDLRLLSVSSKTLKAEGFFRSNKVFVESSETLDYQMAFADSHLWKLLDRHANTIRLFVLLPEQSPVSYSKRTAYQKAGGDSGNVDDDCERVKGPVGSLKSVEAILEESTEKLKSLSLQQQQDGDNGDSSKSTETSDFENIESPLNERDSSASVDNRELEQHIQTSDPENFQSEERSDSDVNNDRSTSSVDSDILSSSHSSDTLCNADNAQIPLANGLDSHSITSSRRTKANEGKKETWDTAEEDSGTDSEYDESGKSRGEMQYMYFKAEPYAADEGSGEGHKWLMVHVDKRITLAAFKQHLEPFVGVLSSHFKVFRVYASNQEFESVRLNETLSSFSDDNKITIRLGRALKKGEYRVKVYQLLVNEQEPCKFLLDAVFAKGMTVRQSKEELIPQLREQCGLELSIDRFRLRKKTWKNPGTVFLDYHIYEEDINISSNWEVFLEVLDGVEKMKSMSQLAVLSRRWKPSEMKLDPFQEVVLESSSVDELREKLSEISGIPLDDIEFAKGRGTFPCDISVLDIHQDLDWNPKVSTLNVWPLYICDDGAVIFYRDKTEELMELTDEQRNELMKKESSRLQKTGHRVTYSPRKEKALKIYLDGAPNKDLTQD
In short: as §1

[4] = target: T3, USP48 (UniProt Q86UV5)
T3 sequence (whole entry): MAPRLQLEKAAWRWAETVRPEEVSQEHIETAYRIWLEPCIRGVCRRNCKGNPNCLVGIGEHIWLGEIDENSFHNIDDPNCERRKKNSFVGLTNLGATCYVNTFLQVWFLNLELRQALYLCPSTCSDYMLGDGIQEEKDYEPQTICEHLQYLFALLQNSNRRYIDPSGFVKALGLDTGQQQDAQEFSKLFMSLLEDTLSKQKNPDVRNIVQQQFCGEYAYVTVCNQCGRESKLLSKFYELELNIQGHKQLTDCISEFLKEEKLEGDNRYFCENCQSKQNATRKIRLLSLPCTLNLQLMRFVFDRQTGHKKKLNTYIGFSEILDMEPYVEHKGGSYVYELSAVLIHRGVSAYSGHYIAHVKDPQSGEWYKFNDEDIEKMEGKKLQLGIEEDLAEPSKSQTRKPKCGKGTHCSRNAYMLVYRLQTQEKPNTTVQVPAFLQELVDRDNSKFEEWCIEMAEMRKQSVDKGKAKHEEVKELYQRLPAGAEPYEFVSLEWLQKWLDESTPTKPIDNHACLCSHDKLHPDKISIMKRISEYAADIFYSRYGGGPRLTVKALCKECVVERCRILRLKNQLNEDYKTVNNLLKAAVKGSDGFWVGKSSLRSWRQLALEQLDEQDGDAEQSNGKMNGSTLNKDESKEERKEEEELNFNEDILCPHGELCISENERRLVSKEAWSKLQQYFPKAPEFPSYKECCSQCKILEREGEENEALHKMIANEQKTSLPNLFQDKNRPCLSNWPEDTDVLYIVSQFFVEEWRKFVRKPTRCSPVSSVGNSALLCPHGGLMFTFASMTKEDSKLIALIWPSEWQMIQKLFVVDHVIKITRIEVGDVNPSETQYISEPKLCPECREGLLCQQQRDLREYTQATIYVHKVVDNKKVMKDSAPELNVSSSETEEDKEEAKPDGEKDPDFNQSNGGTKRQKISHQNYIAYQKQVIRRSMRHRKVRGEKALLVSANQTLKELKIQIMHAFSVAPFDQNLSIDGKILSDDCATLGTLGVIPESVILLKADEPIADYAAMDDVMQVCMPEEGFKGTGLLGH
In short: as §1

[5] = target: T4, USP5 (UniProt P45974)
T4 sequence (whole entry): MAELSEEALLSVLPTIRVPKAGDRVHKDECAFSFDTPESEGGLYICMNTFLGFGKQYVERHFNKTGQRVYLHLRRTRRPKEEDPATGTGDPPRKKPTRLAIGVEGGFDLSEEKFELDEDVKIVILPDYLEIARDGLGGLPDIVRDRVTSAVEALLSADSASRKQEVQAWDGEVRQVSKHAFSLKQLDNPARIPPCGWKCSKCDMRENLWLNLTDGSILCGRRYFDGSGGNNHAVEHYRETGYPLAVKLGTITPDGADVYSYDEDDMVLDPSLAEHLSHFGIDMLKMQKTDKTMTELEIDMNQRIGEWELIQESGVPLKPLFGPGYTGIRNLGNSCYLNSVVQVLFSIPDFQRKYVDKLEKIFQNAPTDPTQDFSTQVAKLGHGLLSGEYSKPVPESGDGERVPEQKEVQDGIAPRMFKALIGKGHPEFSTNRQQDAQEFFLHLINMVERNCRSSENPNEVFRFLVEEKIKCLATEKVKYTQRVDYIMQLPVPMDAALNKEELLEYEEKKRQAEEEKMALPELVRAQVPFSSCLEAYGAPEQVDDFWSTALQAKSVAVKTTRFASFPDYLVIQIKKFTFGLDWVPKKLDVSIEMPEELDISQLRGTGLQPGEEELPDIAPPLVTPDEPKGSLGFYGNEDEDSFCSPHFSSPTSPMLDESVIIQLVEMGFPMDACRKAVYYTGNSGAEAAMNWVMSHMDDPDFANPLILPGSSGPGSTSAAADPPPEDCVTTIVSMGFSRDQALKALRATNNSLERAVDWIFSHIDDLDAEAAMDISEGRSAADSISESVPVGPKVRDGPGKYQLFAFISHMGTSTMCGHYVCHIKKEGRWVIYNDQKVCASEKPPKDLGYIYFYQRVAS
In short: as §1

[6] = target: USP54 (UniProt Q70EL1)
Chain of USP54 (Q70EL1 whole entry): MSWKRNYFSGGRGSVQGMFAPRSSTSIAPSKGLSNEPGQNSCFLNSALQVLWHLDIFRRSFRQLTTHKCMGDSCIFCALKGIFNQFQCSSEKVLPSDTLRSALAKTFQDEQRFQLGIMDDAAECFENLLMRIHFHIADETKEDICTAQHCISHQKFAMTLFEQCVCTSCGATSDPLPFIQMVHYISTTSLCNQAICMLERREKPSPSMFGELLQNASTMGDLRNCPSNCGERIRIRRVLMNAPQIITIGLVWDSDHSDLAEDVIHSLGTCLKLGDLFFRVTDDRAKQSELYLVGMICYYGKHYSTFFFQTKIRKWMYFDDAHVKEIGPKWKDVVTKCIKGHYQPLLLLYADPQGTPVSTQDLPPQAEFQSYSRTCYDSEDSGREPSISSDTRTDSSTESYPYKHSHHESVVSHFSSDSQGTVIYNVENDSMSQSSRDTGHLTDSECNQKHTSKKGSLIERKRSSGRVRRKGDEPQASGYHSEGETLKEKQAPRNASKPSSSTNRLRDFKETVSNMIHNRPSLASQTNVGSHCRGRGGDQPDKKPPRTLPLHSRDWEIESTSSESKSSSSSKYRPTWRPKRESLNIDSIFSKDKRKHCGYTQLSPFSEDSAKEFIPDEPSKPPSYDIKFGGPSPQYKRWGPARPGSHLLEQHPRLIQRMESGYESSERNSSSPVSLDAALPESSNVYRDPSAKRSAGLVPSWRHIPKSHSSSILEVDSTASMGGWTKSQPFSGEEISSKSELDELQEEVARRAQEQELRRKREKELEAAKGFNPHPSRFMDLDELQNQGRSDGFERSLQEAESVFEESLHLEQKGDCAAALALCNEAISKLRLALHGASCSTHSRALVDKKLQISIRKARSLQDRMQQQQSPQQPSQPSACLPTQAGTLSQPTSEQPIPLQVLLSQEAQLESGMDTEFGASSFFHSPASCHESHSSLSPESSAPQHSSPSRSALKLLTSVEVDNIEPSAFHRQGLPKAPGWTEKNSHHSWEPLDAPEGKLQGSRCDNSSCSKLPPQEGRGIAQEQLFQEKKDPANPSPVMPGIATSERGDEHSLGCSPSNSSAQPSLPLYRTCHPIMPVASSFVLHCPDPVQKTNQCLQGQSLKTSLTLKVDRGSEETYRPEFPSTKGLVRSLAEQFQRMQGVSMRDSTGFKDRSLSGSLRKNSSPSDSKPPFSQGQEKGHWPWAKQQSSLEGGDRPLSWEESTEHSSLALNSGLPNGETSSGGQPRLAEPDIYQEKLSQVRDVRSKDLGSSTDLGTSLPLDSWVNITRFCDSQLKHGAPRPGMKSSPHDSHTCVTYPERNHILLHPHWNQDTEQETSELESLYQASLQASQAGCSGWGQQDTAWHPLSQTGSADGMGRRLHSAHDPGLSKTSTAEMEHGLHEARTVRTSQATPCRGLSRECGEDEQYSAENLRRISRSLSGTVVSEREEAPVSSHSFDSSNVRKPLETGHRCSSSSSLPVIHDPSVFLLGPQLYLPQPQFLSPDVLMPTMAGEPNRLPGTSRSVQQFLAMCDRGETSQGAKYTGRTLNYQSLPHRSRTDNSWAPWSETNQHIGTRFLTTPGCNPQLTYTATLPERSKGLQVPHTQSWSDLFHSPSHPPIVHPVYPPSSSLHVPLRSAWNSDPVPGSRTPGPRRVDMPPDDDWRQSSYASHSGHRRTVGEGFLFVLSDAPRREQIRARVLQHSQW
In short: as §1

[7] = target: USP7 (UniProt Q93009)
Chain of USP7 (Q93009 whole entry, looked up): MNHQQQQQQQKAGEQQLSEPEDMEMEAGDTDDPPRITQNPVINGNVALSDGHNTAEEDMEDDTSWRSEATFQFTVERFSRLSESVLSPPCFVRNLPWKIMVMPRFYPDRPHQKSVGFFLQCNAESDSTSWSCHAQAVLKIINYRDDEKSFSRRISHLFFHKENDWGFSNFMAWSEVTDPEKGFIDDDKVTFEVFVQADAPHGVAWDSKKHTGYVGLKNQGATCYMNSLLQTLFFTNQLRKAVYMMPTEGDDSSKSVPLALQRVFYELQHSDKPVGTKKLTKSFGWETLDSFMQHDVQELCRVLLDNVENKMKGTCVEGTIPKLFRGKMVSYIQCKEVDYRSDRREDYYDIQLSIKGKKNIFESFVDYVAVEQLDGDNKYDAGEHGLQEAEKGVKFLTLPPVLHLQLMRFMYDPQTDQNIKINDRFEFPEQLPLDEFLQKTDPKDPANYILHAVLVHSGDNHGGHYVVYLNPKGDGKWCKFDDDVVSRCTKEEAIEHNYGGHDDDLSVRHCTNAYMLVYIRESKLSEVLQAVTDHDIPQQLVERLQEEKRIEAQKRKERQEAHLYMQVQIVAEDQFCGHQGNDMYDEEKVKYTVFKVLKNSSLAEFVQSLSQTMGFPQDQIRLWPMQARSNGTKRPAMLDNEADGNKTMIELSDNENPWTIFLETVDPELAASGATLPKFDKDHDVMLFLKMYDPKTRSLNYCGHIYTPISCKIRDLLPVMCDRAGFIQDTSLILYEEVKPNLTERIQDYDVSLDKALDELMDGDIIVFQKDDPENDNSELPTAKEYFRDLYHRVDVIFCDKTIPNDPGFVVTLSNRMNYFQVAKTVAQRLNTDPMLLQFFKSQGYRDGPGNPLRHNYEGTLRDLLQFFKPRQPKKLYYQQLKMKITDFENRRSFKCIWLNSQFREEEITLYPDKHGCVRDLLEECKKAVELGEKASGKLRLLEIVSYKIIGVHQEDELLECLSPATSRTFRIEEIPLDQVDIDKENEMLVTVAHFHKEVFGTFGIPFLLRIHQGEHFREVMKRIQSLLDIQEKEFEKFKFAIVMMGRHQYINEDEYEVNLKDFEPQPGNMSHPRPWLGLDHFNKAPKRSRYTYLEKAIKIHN
In short: as §1

[8] = target: T5, USP8 (UniProt P40818)
T5 sequence (whole entry): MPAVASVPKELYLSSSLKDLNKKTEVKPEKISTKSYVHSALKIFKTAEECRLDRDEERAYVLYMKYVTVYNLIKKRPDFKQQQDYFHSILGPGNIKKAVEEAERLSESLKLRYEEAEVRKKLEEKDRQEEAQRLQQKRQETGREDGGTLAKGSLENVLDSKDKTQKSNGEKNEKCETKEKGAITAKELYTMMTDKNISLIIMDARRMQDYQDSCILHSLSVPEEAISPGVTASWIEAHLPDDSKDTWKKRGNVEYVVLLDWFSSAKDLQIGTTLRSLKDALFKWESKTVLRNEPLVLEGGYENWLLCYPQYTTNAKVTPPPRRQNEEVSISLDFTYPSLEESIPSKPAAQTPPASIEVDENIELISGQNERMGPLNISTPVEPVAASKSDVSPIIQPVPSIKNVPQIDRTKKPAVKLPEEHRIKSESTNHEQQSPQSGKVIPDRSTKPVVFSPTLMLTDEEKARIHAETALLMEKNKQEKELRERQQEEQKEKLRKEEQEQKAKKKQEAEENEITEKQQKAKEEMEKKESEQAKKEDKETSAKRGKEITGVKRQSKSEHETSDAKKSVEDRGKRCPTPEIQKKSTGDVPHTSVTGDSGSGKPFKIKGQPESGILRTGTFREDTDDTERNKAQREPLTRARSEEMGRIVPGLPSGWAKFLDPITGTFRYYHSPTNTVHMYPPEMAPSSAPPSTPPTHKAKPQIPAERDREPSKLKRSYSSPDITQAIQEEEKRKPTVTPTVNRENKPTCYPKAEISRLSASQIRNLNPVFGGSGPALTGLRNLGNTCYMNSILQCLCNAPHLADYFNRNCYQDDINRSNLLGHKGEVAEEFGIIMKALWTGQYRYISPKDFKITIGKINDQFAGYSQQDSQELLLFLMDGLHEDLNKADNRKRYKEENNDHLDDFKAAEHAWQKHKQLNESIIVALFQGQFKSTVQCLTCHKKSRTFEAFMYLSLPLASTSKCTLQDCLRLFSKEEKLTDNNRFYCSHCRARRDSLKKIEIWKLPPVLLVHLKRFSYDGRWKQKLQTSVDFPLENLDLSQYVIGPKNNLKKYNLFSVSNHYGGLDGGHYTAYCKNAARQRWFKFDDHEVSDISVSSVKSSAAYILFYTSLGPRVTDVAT
In short: as §1

Measured: log2 ratio of Biotin-Ahx-Ub-VS probe labelling

Cl.O=C(CCl)N1CCCC(c2ncc[nH]2)C1 (stereo not drawn)
inactive: [1] -0.153 | [2] 0.183 | [3] -0.357 | [4] -0.331 | [5] 0.191 | [6] 0.506 | [7] -0.273 | [8] -0.0352
